Assay [1] deals with Glucocorticoid receptor (Homo sapiens) (UniProt P04150). Nature of the assay: GR-GFP Redistribution (AID 450;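 active means compounds whose dose series gives a full or clear partial fitted curve of increased nuclear translocation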; further: potency means the concentration at half of the fitted maximal effect). The following applies: U2OS GR-GFP nuclear translocation, laser cytometry, 2 h.
For assay [2] the target is unchanged. Nature of the assay: GR-EFC Redistribution (AID 451; calls by dose curve; further: potency means the concentration at half of the fitted maximal effect). The following applies: CHO-K1 GR-EFC translocation, beta-gal luminescence, 2 h. In a few lines: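 CHO-K1 cells stably expressing nuclear-localized β-gal enzyme acceptor and GR fused C-terminally to the enzyme donor fragment; ligand-driven nuclear translocation restores β-gal by complementation. Compounds titrated up to 46 uM final, 2 h at 37 °C; luminescence read.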

Assay [3] addresses Mitogen-activated protein kinase 10 (Mus musculus) (UniProt Q61831). Nature of the assay: JNK3 AlphaScreen Assay (AID 530; active means well fitted curve in either direction with a large enough effect, not every such curve was filed as active;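 further: kinase came from lysate of stimulated human HepG2 cells; signal reports phosphorylation of biotinylated GST-cJun 1-79 at Ser73 with 10 µM ATP; on the % scale 0 is the no-effect control and ±100 the full control effect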). The following applies: JNK3 lysate, c-Jun phosphorylation; series mostly up to 57.1 µM. The gist of the method:
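Phosphorylation of biotinylated GST-cJun(1-79) at Ser73 is measured by AlphaScreen proximity luminescence. Enzyme is JNK3 in HepG2 lysates activated with interleukin-1beta and tumor necrosis factor alpha; ATP is 10 uM final.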
A general note: Bead proximity is the source of the signal in Alpha formats.

The target in assay [4] is Cytochrome P450 2C19 (Homo sapiens) (UniProt P33261). The experiment in a line: qHTS Assay for Inhibitors and Substrates of Cytochrome P450 2C19 (AID 899). Further: potency means the concentration at half of the fitted maximal effect; nearly all actives have a fitted effect of over 60% in size. The following applies: recombinant CYP2C19, luciferin-H EGE luminescence; series mostly up to 57.1 µM. In a few lines: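 NADPH-dependent conversion of Luciferin-H EGE (10uM, at KM) by 5nM enzyme in 50mM KPO4, 60 min at 37C following 10 min compound preincubation. Stopped with luciferin detection buffer; luminescence read after 20 min.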
Sequence of Cytochrome P450 2C19 (Homo sapiens) (P33261 whole entry, looked up): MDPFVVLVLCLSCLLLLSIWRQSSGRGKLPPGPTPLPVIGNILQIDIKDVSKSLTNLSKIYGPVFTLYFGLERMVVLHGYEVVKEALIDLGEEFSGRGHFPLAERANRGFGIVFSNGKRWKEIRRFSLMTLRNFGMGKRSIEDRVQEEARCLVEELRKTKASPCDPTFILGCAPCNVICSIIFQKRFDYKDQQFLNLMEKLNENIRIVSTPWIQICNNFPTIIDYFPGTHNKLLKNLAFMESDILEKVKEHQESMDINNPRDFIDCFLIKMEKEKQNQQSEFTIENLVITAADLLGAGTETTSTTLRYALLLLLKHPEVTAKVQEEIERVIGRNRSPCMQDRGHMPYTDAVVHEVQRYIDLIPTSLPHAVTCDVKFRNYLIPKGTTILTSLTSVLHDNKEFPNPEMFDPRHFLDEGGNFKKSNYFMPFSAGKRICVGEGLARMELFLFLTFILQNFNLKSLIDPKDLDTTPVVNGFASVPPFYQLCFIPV
(In general: qHTS replaces the single test concentration by a dilution series.)

The nature of assay [5]: qHTS Assay for Lipid Storage Modulators (AID 1519; calls by dose curve). The following applies: Drosophila S3 cells, BODIPY lipid droplet/cell ratio, laser cytometry, cells loaded with oleic acid. In a few lines: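 Cells seeded at 5,000 per well were treated with compounds over a concentration series and loaded with oleic acid (400 uM, as added). Lipid droplet fluorescence (488 nm excitation, 500-530 nm channel) was read by laser-scanning cytometry and normalized to 20 uM Triacsin C.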

Assay [6] has as its target DNA dC->dU-editing enzyme APOBEC-3G (Homo sapiens) (UniProt Q9HC16). Nature of the assay: qHTS for inhibitors of Vif-A3G interactions: Validation (AID 588379). Further: 0% is about no effect. The following applies: Vif-A3G protein interaction assay; series mostly up to 46.1 µM. The gist of the method:
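Yellow fluorescence (Ex 488, Em 500-530) of Vif-coexpressing HeLa A3G-eYFP cells, scanned by Acumen cytometer, reports blocked A3G degradation. Cells plated at 700/well overnight at 37 deg C before compound addition, then a further overnight compound incubation at 37 deg C.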

The test system of assay [7] is Zika virus NS2B-NS3 protease. The experiment in a line: Primary screen GU AMC qHTS for Zika virus inhibitors (AID 1347154).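 Further: 0% = no-inhibitor control and -100% = no-enzyme control; nearly all actives have a fitted effect of over 70% in size.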 The following applies: Zika NS2B-NS3 unlinked protease, AMC fluorogenic substrate; series mostly up to 54.1 µM. The gist of the method:
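Unlinked Zika NS2B hydrophilic domain/NS3 protease domain noncovalent complex (25 nM final) in 10 mM Tris-HCl pH 8.0, 0.01% Tween 20, with AMC peptide substrate. Fluorescence (ex 340, em 450 nm) change over 15 min, room temperature; percent inhibition fitted to 4-parameter Hill equation.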

The nature of assay [8]: Primary qHTS for small molecule stabilizers of the endoplasmic reticulum resident proteome: Secreted ER Calcium Modulated Protein (SERCaMP) assay (AID 1508630). Further: on the % scale 0 is the no-effect control and ±100 the full control effect. The following applies: SH-SY5Y GLuc-SERCaMP (Gaussia luciferase released on ER calcium loss) secretion, thapsigargin, luminescence; series mostly up to 38.4 µM. In a few lines:
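The SH-SY5Y reporter protocol was run at 3 concentrations up to 38.3 uM (primary) or 11 concentrations (follow-up): 16 h compound, 100 nM thapsigargin for 4 h, then extracellular luciferase luminescence.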

Assay [9] has as its target Cytochrome P450 1A2 (Homo sapiens) (UniProt P05177). Nature of the assay: p450-cyp1a2 (AID 410; calls by dose curve; further: potency means the concentration at half of the fitted maximal effect;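 on activity change, negative = inhibition: -100% = full effect of reference inhibitor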). The following applies: recombinant CYP1A2, luciferin-ME demethylation, luminescence; series mostly up to 57 µM. The gist of the method:
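O-Demethylation of luciferin 6' methyl ether by human CYP1A2 is monitored as luciferase luminescence. Substrate sits at Km (100uM); enzyme is 20nM. Values are scaled to 57 uM furafylline as maximal inhibition.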

Assay [10] addresses 3',5'-cyclic-AMP phosphodiesterase 4B (Homo sapiens) (UniProt Q07343). Nature of the assay: qHTS Assay for Inhibitors of PDE-IV (AID 607; active means well fitted activation curve with a large enough effect in the main read-out, with a control signal flat, not every such curve was filed as active; further: % of control where 0% means no effect). The following applies: HEK293 ACTOne CNG channel cells, membrane potential fluorescence; series mostly up to 22.9 µM. The gist of the method:
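Live HEK293 cells with a modified cyclic nucleotide-gated (CNG) channel report intracellular cAMP via membrane-potential dye fluorescence (ex 535/em 590 nm). Endogenous PDE-IV was targeted. Compounds were tested at up to 22.9 uM final; RO 20-1724 100 uM served as control.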

Assay [11] addresses Ubiquitin carboxyl-terminal hydrolase 1 (Homo sapiens) (UniProt O94782). Nature of the assay: Inhibitors of USP1/UAF1: Pilot qHTS (AID 504865).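 Further: rhodamine fluorescence freed from ubiquitin-rhodamine substrate followed over time; top concentration of the series differs between compounds; on the % scale 0 is the no-effect control and ±100 the full control effect; nearly all actives have a fitted effect of over 35% in size.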 The following applies: purified USP1/UAF1, Ub-rhodamine cleavage fluorescence; series mostly up to 114 µM. The gist of the method:
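In 50mM HEPES pH 7.8 containing 0.5mM EDTA, 1mM TCEP, 0.1 mg/ml BSA and 0.01% Tween-20, 1nM USP1/UAF1 is exposed to compound for 15 min, then Ub-Rho (150nM final) is added and fluorescence is read over time.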

The nature of assay [12]: AP1 Signaling Pathway (AID 357; active means well fitted curve in either direction with a large enough effect, not every such curve was filed as active; further: on the % scale 0 is the no-effect control and ±100 the full control effect). The following applies: ME-180 AP-1-bla reporter, EGF-induced, beta-lactamase ratio, 5 h. The gist of the method:
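AP-1-bla ME-180 cells with beta-lactamase reporter under AP-1 response element, stimulated with EC50 EGF; compounds titrated, 5 hours at 37 degrees Celsius. CCF4 read at 460/530 nm ratio; positive and negative modulators judged by AC50.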

Assay [13] is described as follows: NFAT Signaling Pathway (AID 444; active means well fitted curve in either direction with a large enough effect, not every such curve was filed as active;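 further: carbachol stimulus at about its EC50 of 1 µM final; on the % scale 0 is the no-effect control and ±100 the full control effect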). The following applies: Jurkat NFAT-bla M1, carbachol, beta-lactamase ratio, 5 h; at 38 µM (top of the series). In a few lines: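 Jurkat cells carrying an NFAT-driven β-lactamase reporter and co-transfected muscarinic M1 receptor were treated with compound plus carbachol (1 uM final, an EC50 level) for 5 h at 37 °C. CCF4 loading followed for 1 h at RT; 460/530 nm ratio gave %activity.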

Assay [14] can be described thus: Stat Signaling Pathway (AID 446; active means well fitted curve in either direction with a large enough effect, not every such curve was filed as active). The following applies: ME-180 (cervical carcinoma) SIE beta-lactamase reporter, IL-6 stimulated, 5 h. In a few lines:
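Overnight-plated ME-180 cells bearing a STAT Inducible Element beta-lactamase reporter; 5 h co-exposure to compound and 40 pM IL-6; values normalized to 300 pM IL-6 and 125 nM JAK inhibitor controls.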

Assay [15] can be described thus: qHTS Assay for Identification of Small Molecule Agonists for Thrombopoietin (TPO) Signaling Pathway (AID 917). Further: on the % scale 0 is the no-effect control and ±100 the full control effect. The following applies: TPO signaling pathway reporter cells, agonist qHTS, stimulated with TPO at its EC50; series mostly up to 38.5 µM. In a few lines: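 Cell-based luciferase reporter screen. Mouse Ba/F3 line stably expressing human TPO receptor; IL-3 removed overnight before plating. Co-treatment with compound and EC50 TPO (26 pM), 24 hrs at 37 C, then luminescence.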

Assay [16] has as its target Pyruvate kinase (Leishmania mexicana) (UniProt Q27686). The experiment in a line: qHTS Validation Assay for Inhibitors of Leishmania Mexicana Pyruvate Kinase (AID 945).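 Further: 0% = DMSO only neutral control wells.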 The following applies: purified L. mexicana pyruvate kinase, enzyme activity, E451W mutant enzyme; series mostly up to 57.5 µM. In a few lines:
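Read-out: luminescence from PKLight stop/detection reagent, data normalized to DMSO. Reaction: 0.2 nM E451W LmPYK, 0.5 mM PEP, 0.1 mM ADP, pH 7.2, 1 h room temperature.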

Assay [17] addresses Alpha-galactosidase A (Homo sapiens) (UniProt P06280). Nature of the assay: Counterscreen for Glucocerebrosidase Inhibitors: qHTS Assay for Human alpha-Galactosidase at pH 4.5 (AID 992). Further: 0% is about no effect. The following applies: purified enzyme, fluorogenic substrate; series mostly up to 76.9 µM. In a few lines: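 Each compound is preincubated briefly with 2 nM enzyme before substrate addition (80 uM); plates then sit 20 min at ambient temperature, are quenched with 1M NaOH/1M glycine, and read fluorometrically.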
For orientation: A counterscreen serves to expose hits that act by an unwanted route or on another target.

For assay [18], the target named is alpha-glucosidase (Oryza sativa, rice) (UniProt Q653V4). The experiment in a line: Counterscreen for Glucocerebrosidase Inhibitors: qHTS Assay for Rice alpha-Glucosidase at pH 5.0 (AID 997).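 Further: 0% = full activity with enzyme and -100% = basal without enzyme.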 The following applies: rice alpha-glucosidase enzyme activity; series mostly up to 76.9 µM. In a few lines:
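Endpoint fluorogenic assay at pH 5.0: compounds (0.7 nM to 77 uM) titrated against 4 nM rice enzyme and 400 uM 4-MU-alpha-glucoside for 20 min at room temperature; NaOH/glycine stop, read ex 365/em 440 nm, Hill-fitted AC50.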

For assay [19], the target named is Guanine nucleotide-binding protein G(i) subunit alpha-1 (Homo sapiens) (UniProt P63096). Nature of the assay: qHTS Assay for Inhibitors of RGS12 GoLoco Motif Activity (Green Fluorophore) (AID 879).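 Further: 0% = labeled peptide with Gαi1 and full inhibition = labeled peptide alone without protein; negative values mean loss of peptide binding seen as reduced polarization.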 The following applies: Galphai1/FITC-RGS12 GoLoco peptide, fluorescence polarization; series mostly up to 57.1 µM. In a few lines: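 A drop in FITC polarization marked displacement of the FITC-tagged RGS12 GoLoco peptide (10 nM) from Gαi1 (50 nM). Compounds were incubated 10 min at room temperature in Tris pH 7.5 buffer containing 150 mM NaCl, 0.1 mM GDP and 0.05% NP40; unlabeled peptide titration served as control.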
Sequence of Guanine nucleotide-binding protein G(i) subunit alpha-1 (Homo sapiens) (P63096 whole entry, looked up): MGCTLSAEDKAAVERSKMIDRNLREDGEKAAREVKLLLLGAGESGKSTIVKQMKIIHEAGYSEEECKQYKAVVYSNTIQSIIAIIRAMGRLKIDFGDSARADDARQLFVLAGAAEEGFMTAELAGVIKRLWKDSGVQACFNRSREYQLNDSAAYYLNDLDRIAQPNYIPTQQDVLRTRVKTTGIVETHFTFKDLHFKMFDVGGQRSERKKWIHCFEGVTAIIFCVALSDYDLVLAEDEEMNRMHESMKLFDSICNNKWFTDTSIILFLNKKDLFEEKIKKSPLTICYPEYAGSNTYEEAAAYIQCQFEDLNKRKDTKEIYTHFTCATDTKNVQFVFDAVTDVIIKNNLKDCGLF

SMILES strings stand for the structures. Several values for one entry are separate records, joined by “and”; a condition that tells them apart may be missing. Equal entries are not always repeated. Inconclusive results are not listed. A structure can be active in one record and inactive in another. Activity calls are given as the source filed them. Unless noted, the call rests on the fitted dose curve; in most records, active means well fitted curve in the direction sought with a large enough effect; inconclusive means small, poorly fitted or top-dose-only effect, or another doubt; inactive means no such curve, though single readings can be large; an effect the other way counts as inactive or inconclusive. A value given as a limit tells only on which side of the number the result lay.

Sequence of DNA dC->dU-editing enzyme APOBEC-3G (Homo sapiens) (Q9HC16 whole entry, looked up): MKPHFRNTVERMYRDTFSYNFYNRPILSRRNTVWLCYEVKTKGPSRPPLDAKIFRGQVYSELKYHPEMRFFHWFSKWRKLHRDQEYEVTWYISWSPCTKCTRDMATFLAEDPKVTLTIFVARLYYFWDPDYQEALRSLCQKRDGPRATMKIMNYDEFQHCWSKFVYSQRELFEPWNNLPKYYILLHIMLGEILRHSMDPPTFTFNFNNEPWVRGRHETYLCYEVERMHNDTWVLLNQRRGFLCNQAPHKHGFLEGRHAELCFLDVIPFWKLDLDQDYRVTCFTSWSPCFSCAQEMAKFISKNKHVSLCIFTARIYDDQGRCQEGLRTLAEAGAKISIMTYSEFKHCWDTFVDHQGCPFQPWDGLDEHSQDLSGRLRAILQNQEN
Sequence of Glucocorticoid receptor (Homo sapiens) (P04150 whole entry, looked up, the tested form may be a part): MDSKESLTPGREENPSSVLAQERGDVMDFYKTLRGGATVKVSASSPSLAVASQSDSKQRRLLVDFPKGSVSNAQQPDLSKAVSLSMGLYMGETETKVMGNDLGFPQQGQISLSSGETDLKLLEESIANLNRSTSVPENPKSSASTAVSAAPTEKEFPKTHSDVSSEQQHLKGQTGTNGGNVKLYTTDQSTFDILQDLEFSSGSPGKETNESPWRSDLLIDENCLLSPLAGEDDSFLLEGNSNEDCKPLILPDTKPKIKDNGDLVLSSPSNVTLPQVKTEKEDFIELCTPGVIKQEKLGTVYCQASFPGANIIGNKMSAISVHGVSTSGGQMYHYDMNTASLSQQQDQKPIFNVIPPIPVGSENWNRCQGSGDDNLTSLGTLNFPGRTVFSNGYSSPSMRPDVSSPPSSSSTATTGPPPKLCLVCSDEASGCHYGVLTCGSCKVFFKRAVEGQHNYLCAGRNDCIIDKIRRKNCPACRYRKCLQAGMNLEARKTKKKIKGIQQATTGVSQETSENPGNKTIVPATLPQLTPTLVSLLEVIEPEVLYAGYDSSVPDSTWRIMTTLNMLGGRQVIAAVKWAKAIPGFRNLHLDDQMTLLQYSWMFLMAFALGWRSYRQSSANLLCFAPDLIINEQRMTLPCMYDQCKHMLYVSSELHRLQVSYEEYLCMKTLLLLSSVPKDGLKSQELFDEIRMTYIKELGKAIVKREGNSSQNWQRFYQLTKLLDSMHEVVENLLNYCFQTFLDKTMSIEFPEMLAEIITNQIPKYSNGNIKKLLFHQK
Sequence of 3',5'-cyclic-AMP phosphodiesterase 4B (Homo sapiens) (Q07343 whole entry, looked up): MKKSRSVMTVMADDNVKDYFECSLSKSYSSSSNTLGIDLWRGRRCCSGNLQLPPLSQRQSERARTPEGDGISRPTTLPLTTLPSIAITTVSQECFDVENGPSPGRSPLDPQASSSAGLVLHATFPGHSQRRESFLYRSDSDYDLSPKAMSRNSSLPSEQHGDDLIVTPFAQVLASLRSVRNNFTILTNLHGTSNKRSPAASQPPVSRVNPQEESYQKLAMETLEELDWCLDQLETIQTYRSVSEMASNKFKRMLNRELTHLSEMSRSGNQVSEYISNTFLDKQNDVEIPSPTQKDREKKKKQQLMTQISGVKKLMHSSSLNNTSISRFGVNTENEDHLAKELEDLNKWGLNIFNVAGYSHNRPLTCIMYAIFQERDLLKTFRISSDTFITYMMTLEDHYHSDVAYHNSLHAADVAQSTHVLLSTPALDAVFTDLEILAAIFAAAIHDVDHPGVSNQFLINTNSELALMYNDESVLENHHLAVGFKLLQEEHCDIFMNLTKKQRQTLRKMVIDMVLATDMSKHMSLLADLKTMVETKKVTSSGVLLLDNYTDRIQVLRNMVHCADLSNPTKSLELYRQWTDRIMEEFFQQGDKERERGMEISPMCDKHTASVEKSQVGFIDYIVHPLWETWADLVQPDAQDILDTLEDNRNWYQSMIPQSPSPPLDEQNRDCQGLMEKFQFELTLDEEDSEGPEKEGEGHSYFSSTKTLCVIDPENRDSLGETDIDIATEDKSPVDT
Sequence of Cytochrome P450 1A2 (Homo sapiens) (P05177 whole entry, looked up): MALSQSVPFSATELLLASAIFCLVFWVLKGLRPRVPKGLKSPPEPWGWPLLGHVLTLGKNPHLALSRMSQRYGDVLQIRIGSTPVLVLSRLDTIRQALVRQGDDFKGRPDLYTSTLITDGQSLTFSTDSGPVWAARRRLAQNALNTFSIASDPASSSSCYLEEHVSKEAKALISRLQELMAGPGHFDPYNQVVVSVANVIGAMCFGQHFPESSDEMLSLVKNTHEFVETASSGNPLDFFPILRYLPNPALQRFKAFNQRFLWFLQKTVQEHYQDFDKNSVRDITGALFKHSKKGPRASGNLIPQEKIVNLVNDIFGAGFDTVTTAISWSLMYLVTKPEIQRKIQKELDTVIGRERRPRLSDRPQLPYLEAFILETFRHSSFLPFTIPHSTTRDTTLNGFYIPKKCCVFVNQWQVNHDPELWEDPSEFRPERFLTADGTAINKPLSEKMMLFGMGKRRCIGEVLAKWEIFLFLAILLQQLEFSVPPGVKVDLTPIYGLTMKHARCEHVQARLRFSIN
Sequence of Pyruvate kinase (Leishmania mexicana) (Q27686 2-499 E452W): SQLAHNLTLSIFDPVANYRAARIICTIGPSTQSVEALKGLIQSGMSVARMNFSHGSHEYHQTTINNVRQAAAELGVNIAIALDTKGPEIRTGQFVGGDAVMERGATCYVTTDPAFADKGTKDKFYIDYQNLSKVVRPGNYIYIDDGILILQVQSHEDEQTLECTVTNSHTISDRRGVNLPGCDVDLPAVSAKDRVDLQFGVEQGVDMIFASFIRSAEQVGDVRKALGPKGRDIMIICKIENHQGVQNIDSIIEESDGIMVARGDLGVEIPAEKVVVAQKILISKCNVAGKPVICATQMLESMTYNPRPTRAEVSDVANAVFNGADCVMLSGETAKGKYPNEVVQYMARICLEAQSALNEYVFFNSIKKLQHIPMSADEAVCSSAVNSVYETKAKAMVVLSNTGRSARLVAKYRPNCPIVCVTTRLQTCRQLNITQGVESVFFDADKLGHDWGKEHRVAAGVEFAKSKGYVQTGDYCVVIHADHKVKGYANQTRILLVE
Sequence of Alpha-galactosidase A (Homo sapiens) (P06280 whole entry, looked up): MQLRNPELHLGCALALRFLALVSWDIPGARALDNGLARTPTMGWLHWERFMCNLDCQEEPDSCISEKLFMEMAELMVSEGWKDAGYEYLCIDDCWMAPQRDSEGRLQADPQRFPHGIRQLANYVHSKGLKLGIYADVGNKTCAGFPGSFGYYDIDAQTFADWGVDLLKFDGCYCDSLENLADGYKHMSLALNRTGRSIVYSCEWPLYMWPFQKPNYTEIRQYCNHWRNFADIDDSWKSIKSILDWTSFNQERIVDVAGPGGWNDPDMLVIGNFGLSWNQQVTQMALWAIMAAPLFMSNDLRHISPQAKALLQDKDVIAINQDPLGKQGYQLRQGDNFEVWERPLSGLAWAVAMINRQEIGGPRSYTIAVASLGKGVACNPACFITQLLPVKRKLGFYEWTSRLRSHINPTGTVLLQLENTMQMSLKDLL
Sequence of Ubiquitin carboxyl-terminal hydrolase 1 (Homo sapiens) (O94782 whole entry, looked up): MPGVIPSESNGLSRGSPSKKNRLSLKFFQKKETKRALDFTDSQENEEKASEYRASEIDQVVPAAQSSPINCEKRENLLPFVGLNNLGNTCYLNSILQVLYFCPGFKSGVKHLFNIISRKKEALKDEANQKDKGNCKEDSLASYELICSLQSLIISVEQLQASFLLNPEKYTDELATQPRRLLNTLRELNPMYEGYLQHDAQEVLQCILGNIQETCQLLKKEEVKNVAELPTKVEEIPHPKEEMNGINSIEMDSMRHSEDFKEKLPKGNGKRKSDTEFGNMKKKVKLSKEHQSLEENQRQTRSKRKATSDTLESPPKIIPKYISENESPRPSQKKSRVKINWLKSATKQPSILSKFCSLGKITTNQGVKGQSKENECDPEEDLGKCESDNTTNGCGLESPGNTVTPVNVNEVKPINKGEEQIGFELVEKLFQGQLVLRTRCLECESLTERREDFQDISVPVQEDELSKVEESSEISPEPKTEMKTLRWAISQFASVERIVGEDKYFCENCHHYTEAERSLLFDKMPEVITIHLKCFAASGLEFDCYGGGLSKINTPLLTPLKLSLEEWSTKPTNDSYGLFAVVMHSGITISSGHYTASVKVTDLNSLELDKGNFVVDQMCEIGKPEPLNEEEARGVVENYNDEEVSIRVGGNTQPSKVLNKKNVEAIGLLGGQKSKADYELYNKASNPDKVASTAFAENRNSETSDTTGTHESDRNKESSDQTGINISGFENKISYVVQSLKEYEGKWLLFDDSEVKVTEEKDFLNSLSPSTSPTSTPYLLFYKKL

Consider `CCCN=C(N)NCCC[C@H](N)C(=O)O`, for which the figures for the Potency in assay [1], in [2] and in assay [4] were > 46 µM (inactive), > 46 µM (inactive) and 2 µM (active), respectively. The Potency entry in [3], in [6], in [7] and in assay [8] was “inactive” throughout. In addition, the activity change, negative = inhibition in assay [5] (at 57.5 µM (top of the series)) is -1.86% (inactive). Also, the max response in [5] (measured here: cell count channel max response) is -18.5%; in [5] (measured here: lipid channel max response), -20.5%.

On to `C[C@H]1C=C2C=C[C@H](C)[C@H](CC[C@@H]3C[C@@H](O)CC(=O)O3)[C@H]2[C@@H](OC(=O)[C@@H](C)CCO)C1`, for which the Potency in assay [9] was 31.6 µM (active); in assay [2] it was > 46 µM (inactive). The Potency entry in [3], in assay [6], in assay [7] and in assay [8] was “inactive” each time.

For the compound `CC(C)SC(=N)N`, the Potency entry in assay [9], in assay [3], in [10], in [11], in assay [6] and in assay [7] was “inactive” throughout. In addition, in assay [8], the Potency entry was “inactive”. Moreover, the Potency in assay [1] and in assay [2] was > 46 µM (inactive) in each case.

With `C[C@@H]1C[C@@H]2[C@H]3CCC4=CC(=O)C=C[C@]4(C)[C@]3(F)[C@@H](O)C[C@@]2(C)[C@@]1(O)C(=O)CO`, the activity change, negative = inhibition in [12] (at 38 µM (top of the series)) was -8.71% (inactive); in assay [13], 7.2% (inactive). Besides, the Potency result in [9], in assay [10], in assay [15], in assay [16], in assay [6] and in assay [7] was “inactive” each time. Further, in assay [8], the Potency result was “inactive”. For the same compound, in assay [14] (at 38 µM (top of the series)), the activity, negative = inhibition was -19.7% (inactive). Besides, the result in assay [17] and in assay [18] was inactive.

For `C[C@@H]1CCN=C(N)S1`, the activity change, negative = inhibition in assay [12] (at 38 µM (top of the series)) is 12.9% (inactive); in assay [13] it was 2.83% (inactive). In addition, the Potency result in [9] is “inactive and 39.8 µM (active)”; in [1] it was > 46 µM (inactive); in [2], > 46 µM (inactive). In addition, in [14] (at 38 µM (top of the series)), the activity, negative = inhibition was 9.1% (inactive). Besides, the Potency result in assay [3], in assay [10], in [15], in [16], in assay [6] and in [7] was “inactive” in each case. In assay [8], the Potency entry was “inactive”. For the same compound, the call in assay [19], in [17] and in assay [18] was inactive.

Take `CCCCC[C@H](O)/C=C/C1=C(CCCCCCC(=O)O)C(=O)CC1`: the activity change, negative = inhibition is -2.06% (inactive) in assay [12] (at 17.2 µM (top of the series)), 14% [at 6.83 µM] (inactive) in assay [7] and -5.34% [at 3.88 µM] (inactive) in assay [8]. Moreover, the activity, negative = inhibition in assay [14] (at 17.2 µM (top of the series)) is 0.776% (inactive). In addition, the Potency in assay [1] was > 20.6 µM (inactive).

For the compound `CCC(C)(C)C(=O)O[C@@H]1C[C@@H](C)C=C2C=C[C@H](C)[C@H](CC[C@@H]3C[C@@H](O)CC(=O)O3)[C@H]21`, the Potency in assay [1] and in [2] was > 46 µM (inactive) throughout. Moreover, the Potency entry in [3], in assay [6], in assay [7] and in [8] was “inactive” in each case.

These data come from PubChem BioAssay (NCATS).
